Here are results for 40 compounds from PubChem BioAssay (NCI).

Where “and” joins values, the source holds several entries; their conditions need not be identical. Equal entries are not always repeated. Compounds without any hit were thinned out: in the full panel of roughly 83,000, 20% have a hit.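 Values shown are percent growth following 48 h exposure of cells in 96-well plates to a single concentration of compound; below 10 was considered active.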 Calls of active or inactive are those of the source.

In the experiment the test system is HL-60(TB) leukemia. Briefly: NCI-60 one-dose screen, 48 h (100 = growth as untreated, 0 = no growth, -100 = all killed). Conditions: 10 µM unless noted.
Turning to `COc1ccccc1OC(=O)Oc1ccccc1OC`, the growth was 101% (inactive) and 98.4% (inactive). Regarding `C#Cc1nc2ccccc2c(=O)[nH]1`, the growth was -42.4% (active). For `COc1cc(NC(N)=NCCC(C)(C)c2ccc(C(F)(F)F)cc2)ncc1C#N`, the growth is -34.6% (active).

On to `CCCCCCCC[C@@H]1N[C@@H](C(=O)OC)Cc2c1[nH]c1ccccc21`, for which the growth is 99% (inactive). As for `CNC(=O)c1cc(Oc2ccc(NC(=O)Nc3ccc(Cl)c(OC(C)C)c3)c(F)c2)ccn1`, the figure is 59.6% (inactive). `O=C(NCc1cccnc1)c1ccc([N+](=O)[O-])o1`: the growth is 9.68% (active). As for `O=C(O)CCCN1C(=O)C2C3CCC(C3)C2C1=O` (stereo not given), the figure is 116% (inactive). `Cc1cc(C(=O)CSc2nc3ccccc3c(=O)[nH]2)c(C)n1C`: the growth is 102% (inactive). For the compound `Nc1c(C(=O)Nc2ccccc2)sc2nc3c(cc12)CCCCC3`, the growth was 10.4% (inactive). As for `O=[N+]([O-])c1ccc2[nH]cc(-c3c4ccccc4cc4[nH]c5ccc([N+](=O)[O-])cc5c34)c2c1`, the growth was 11.7% (inactive). With `CCCCCCCCCCCCCCCCCCOc1ccccc1CC(=O)OCC[N+]1(C)CCCC1` the figure was 22.9% (inactive); with `NC(=S)Cc1ccccc1`, 99.1% (inactive); with `FC(F)(F)c1cccc(Nc2nc3ccccc3nc2Nc2cccc(C(F)(F)F)c2)c1`, -48.9% (active). As to `O=C(CN1C(=O)S/C(=C\C(Cl)=C\c2ccccc2)C1=O)NCCc1ccc(O)cc1`, the growth was 3.33% (active). Turning to `O=C1c2ccccc2-c2c1c1c(=O)[nH]c3ccccc3c1n2Cc1ccccc1`, the growth was 73.9% (inactive).

Take `CN1CCN(CC(=O)N(C)c2ccc(N=C(c3ccccc3)c3c(O)[nH]c4ccc(C#N)cc34)cc2)CC1`: the growth is 14.9% (inactive). With `O[C@@H]1Cc2ccc3ccccc3c2N[C@H](c2ccoc2)C1` the figure was 105% (inactive); with `C=C1CCC[C@]2(C)CCC[C@H](C)[C@@H](OC(C)=O)[C@@H]3OC(=O)C(=C)[C@@H]3C[C@H]1O2`, 41.8% (inactive); with `CCOc1cc(Br)c(C(C)NC(=O)c2cccc(OC)c2)cc1OCC` (stereo not given), 45.7% (inactive). As for `CC(=O)Nc1ccc(S(=O)(=O)Nc2cccc(-c3nc(-c4ccc(NC(=O)c5cccnc5)cc4Cl)no3)c2)cc1`, the figure is 24% (inactive); as for `O=C(O)[C@@H]1c2ccccc2-c2ccccc2[C@H]1C(=O)O`, 91.3% (inactive); as for `C#COc1cccc(Nc2ncnc3ncc(NC(=O)CCl)cc23)c1`, -1.51% [6.25 µM] (active).

Turning to `Clc1ccc(N/N=C/c2ccccn2)nc1`, the growth was -15.4% (active). As for `O=C(Oc1cccc(OC(=O)c2ccccc2)c1)c1ccccc1`, the figure is 73% (inactive) and 114% (inactive); as for `CCCCCCCCCCCCCCNC(=O)Nc1ccc(Cl)c(Cl)c1`, 79.1% (inactive). As for `CN(CC(=O)Nc1nc2ccccc2[nH]1)S(=O)(=O)c1ccc(Cl)cc1`, the figure is 90% (inactive); as for `Cc1c(C(=O)NCCCc2ccccc2)sc2ncc(-c3ccc(Br)cc3)n12`, 90.1% (inactive); as for `O=C(O)CNS(=O)(=O)c1ccc(OCCOc2ccc(S(=O)(=O)NCC(=O)O)cc2)cc1`, 98.7% (inactive). As for `Cc1oc(-c2ccc(Cl)cc2)nc1/C=C/C(=O)c1ccccc1`, the figure is 97.1% (inactive); as for `C=C(C)[C@@H]1CCC[C@]2(COS(=O)(=O)c3ccc(C)cc3)CC[C@]3(C)[C@@H](CC[C@@H]4[C@@]5(C)CCCNC(C)(C)[C@@H]5CC[C@]43C)[C@@H]12`, -35% (active); as for `CCOC(=O)c1cc(C(=O)c2cc(OC)c(OC)c(OC)c2)n2ncccc12`, -32.5% (active).

For `O=C(Nc1ccc(Cl)cc1)c1cc(-c2ccc(F)cc2)c2sc(=O)[nH]c2n1`, the growth was -30.6% (active). For `COC(=O)[C@]12CCC(C)(C)C[C@H]1C1=CC[C@@H]3[C@@]4(C)C/C(=C/c5cccnc5)C(=O)C(C)(C)[C@@H]4CC[C@@]3(C)[C@]1(C)CC2`, the growth is -13.5% [100 µM] (active). As to `COc1ccc(-c2nn(-c3cccc(Cl)c3)cc2-c2c(C#N)c(=O)n3[nH]c(-c4ccccc4)nc3c2C#N)cc1`, the growth was 79.9% (inactive).

For the compound `Cn1ccc2c(c1=O)C(=O)c1nccc3c1c-2nc1ccccc13`, the growth is -67.4% (active). Consider `COc1cc2cc(Oc3ccc(NC(=O)Nc4ccc(Cl)c(C(F)(F)F)c4)cc3)c(C)nc2cc1OCCN1CCCCC1`, for which the growth was 30.5% (inactive).

For `CCN(CC)CCCC(CNc1ccnc2cc(Cl)ccc12)c1ccc(Cl)cc1` (stereo not given), the growth is -40.4% (active) and -71% (active). With `Cc1ccc2nc(C)c(-c3nnc(SCc4ccc(C#N)cc4)o3)n2c1` the figure was 111% (inactive); with `Cc1nn(-c2ccccc2)c(N2CCOCC2)c1/C=N/N=c1\sc2ccccc2n1C`, 67.2% (inactive); with `CO[C@H]1/C=C/O[C@@]2(C)Oc3c(C)c(O)c4c(O)c(c(/C=N/N5CCN(C)CC5)c(O)c4c3C2=O)NC(=O)/C(C)=C\C=C\C(C)[C@H](O)[C@@H](C)[C@@H](O)[C@@H](C)[C@@H](OC(C)=O)[C@@H]1C` (stereo not given in full), 104% (inactive).
